Assay [1] relates to TRPC4 beta (transient receptor potential cation channel C4), mouse. The assay is described as follows: TRPC4 cation channel opening, retest – cell-based, Fluo4 calcium, HEK293 TRPC4beta/mu-opioid, duplicates, 10 µM, confirmation (AID 2426;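 active means fluorescence ratio normalized to control raised more than 50% in primary screen plus both repeat runs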). Particulars: Fluo4 calcium fluorescence, at 10 µM; stronger effect = higher value.
The test system of assay [2] is transient receptor potential cation channel C4 beta (TRPC4), mouse. The assay is described as follows: TRPC4 cation channel opening, second retest – cell-based, second round, Fluo4, HEK293 TRPC4beta/mu-opioid, 1 µM, confirmation (AID 2461). The note with it: Fluo4 calcium fluorescence, at 1 µM; stronger effect = higher value.
The subject of assay [3] is TRPC4 (transient receptor potential cation channel C4 beta), mouse. The assay is described as follows: potentiation of DAMGO EC20 TRPC4 response – cell-based, second round, Fluo-4, HEK293 TRPC4beta/mu-opioid, 1 µM, confirmation (AID 2554;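 active means primary screen hit whose fluorescence ratio, in both repeats, exceeds the weak agonist control mean by 3 SD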). The note with it: DAMGO EC20, Fluo-4 calcium flux, at 1 µM; stronger effect = higher value.
Assay [4] deals with TRPC4 beta (transient receptor potential cation channel C4), mouse. The assay is described as follows: potentiation of DAMGO EC20 TRPC4 response – cell-based, Fluo-4, HEK293 TRPC4beta/mu-opioid, confirmation (AID 2555;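 active means primary screen hit whose calcium fluorescence ratio, in both repeats, exceeds the weak agonist control mean by 3 SD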). Particulars: DAMGO EC20, Fluo-4 calcium flux, at 10 µM; stronger effect = higher value.
The target in assay [5] is Short transient receptor potential channel 4 (Mus musculus) (UniProt Q9QUQ5). Description: blockers of DAMGO-evoked TRPC4 calcium flux – cell-based, Fluo4, HEK293 TRPC4beta/mu-opioid, confirmation (AID 2636;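 active means calcium signal cut by more than 3 SD below the full-agonist control yet still positive, in both repeats and the earlier primary screen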). Particulars: at 10 µM; stronger effect = higher value.
Short transient receptor potential channel 4 (Mus musculus), sequence (Q9QUQ5 whole entry, looked up): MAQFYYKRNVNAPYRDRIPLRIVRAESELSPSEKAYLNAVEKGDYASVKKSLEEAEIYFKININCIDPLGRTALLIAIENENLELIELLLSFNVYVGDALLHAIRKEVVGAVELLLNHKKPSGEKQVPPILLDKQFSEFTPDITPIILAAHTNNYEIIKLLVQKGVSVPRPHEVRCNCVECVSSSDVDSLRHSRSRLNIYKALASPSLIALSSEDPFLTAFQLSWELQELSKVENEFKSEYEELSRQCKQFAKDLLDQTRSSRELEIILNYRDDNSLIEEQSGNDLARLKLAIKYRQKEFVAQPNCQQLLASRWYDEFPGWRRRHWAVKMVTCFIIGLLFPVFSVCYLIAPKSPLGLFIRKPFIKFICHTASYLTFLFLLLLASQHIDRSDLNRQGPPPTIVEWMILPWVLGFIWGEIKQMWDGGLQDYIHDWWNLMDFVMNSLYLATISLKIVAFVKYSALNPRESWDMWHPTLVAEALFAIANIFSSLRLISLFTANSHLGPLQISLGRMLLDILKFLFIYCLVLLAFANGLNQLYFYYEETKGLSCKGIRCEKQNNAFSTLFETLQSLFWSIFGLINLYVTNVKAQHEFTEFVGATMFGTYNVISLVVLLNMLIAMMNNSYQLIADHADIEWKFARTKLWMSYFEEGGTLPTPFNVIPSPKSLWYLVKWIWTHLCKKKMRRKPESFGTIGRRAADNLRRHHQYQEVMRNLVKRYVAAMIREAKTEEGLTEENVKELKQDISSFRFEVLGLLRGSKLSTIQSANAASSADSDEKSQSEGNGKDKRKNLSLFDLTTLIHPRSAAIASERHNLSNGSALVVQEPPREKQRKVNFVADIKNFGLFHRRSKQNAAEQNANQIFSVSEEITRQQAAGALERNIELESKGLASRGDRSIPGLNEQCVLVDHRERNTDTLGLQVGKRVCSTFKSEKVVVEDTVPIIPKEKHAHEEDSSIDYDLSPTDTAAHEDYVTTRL
For assay [6] the target is unchanged. Description: blockers of DAMGO-evoked TRPC4 calcium flux – cell-based, second round, Fluo4, HEK293 TRPC4beta/mu-opioid, 1 µM, confirmation (AID 2637;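 active means calcium signal ratio cut to more than 3 SD under the fully stimulated control mean yet still positive, in both repeats and the primary screen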). Particulars: at 1 µM; stronger effect = higher value.
The target is the same in assay [7]. Description: calcium entry via TRPC4 opening agents – cell-based, HEK293 TRPC4/mu-opioid, Fluo-4 calcium, dose response (AID 434937;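 active means primary screen activator hit with a dose response curve and TRPC4 channel activation at any tested dose; inactive means no activation, no dose response, or not a primary hit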).
For assay [8] the target is unchanged. Description: potentiation of DAMGO-evoked TRPC4 calcium signal – cell-based, HEK293 TRPC4/mu-opioid, Fluo-4 calcium, EC20 DAMGO, dose response (AID 434941;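 active means earlier screen potentiator hit that boosts the TRPC4 ion channel at some dose, with a dose response; inactive means no potentiation, no dose response, or not a prior hit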;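 further: calcium entry triggered by an EC20 dose of DAMGO at the co-expressed mu-opioid receptor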).
For assay [9] the target is unchanged. Description: block of DAMGO-driven TRPC4 calcium entry – cell-based, HEK293 TRPC4/mu-opioid, Fluo-4 calcium, dose response (AID 434942;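 active means primary screen inhibitor hit that blocks the TRPC4 channel at some tested dose, yielding a dose curve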).
In assay [10] the target is Short transient receptor potential channel 6 (Mus musculus) (UniProt Q61143). Description: TRPC6 blockade by TRPC4 inhibitor hits – cell-based, HEK293, membrane potential dye, duplicate, selectivity assay for TRPC4 inhibitor project, confirmation (AID 434948;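 active means active in primary screen and both duplicates, each dropping signal beyond three positive-control SD with fluorescence still positive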). The note with it: HEK293 TRPC6, membrane potential dye fluorescence, at 10 µM, stimulated with maximal-effect acetylcholine; stronger effect = higher value.
Short transient receptor potential channel 6 (Mus musculus), sequence (Q61143 whole entry, looked up): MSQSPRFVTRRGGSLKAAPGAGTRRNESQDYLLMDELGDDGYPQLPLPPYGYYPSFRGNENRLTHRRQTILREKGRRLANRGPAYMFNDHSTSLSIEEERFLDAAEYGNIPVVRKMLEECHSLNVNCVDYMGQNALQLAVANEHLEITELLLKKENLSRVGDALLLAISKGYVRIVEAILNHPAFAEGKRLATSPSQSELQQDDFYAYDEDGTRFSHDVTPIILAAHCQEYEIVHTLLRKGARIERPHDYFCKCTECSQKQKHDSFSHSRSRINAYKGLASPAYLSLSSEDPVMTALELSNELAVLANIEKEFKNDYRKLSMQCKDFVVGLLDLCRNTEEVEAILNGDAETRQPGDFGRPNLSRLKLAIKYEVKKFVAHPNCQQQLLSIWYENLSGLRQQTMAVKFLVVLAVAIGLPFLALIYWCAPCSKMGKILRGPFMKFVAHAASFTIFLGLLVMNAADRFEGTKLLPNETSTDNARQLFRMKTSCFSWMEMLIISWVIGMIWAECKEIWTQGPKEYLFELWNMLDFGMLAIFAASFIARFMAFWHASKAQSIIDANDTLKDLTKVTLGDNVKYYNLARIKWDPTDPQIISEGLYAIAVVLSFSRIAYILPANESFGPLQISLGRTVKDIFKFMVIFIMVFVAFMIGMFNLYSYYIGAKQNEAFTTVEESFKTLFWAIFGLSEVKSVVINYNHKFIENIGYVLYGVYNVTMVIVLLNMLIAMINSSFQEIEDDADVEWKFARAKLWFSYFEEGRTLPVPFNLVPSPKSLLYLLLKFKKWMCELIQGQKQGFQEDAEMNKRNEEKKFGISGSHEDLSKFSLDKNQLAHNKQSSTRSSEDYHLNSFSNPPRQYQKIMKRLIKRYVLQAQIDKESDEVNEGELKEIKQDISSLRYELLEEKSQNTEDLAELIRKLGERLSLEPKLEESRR

Assay [11] shares this target. The assay is described as follows: TRPC6 opening by TRPC4 activator hits – cell-based, HEK293, membrane potential dye, duplicate, selectivity assay for TRPC4 activator project, confirmation (AID 434950;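 active means membrane potential signal rise above negative control mean plus 3 SD in both duplicates, also active in the earlier TRPC4 screen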). Particulars: HEK293 TRPC6, membrane potential fluorescence, at 10 µM; activation: stronger effect = higher value; outcome: activation.
Assay [12] has the same target. Description: positive modulators of mouse TRPC6 channel – HEK293 cells, membrane potential dye, duplicate, selectivity assay for TRPC4 potentiator project, confirmation (AID 434952;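 active means compound raising the membrane signal above positive-control mean plus 3 SD in both repeats, and a primary screen hit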). The note with it: HEK293 TRPC6, membrane potential dye fluorescence, at 10 µM, maximal acetylcholine added after compound; stronger effect = higher value.
Assay [13] has as its target Short transient receptor potential channel 4 (Mus musculus) (UniProt Q9QUQ5). Description: calcium flux activators in TRPC4/5HT1a cells, counter-screen for TRPC4 activator project, cell-based, second counter screen, HEK293 TRPC4/5HT1a, Fluo-4 (AID 434977;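 active means calcium signal rise above buffer-control mean plus 5 SD in both duplicates, and also a hit in the primary screen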). The note with it: Fluo-4 calcium flux, at 10 µM; stronger effect = higher value.
The nature of assay [14]: serotonin-gated TRPC4 signal block – cell-based, second counter screen, HEK293 TRPC4/5HT1a, Fluo-4, counter-screen for TRPC4 inhibitor project, confirmation (AID 434978;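 active means primary screen active whose calcium signal fell more than 3 SD beyond the full-serotonin control mean in both duplicate plates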;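 further: serotonin given first at submaximal then at maximal dose after compound preincubation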). Particulars: Fluo-4 calcium flux, at 10 µM, serotonin added to trigger calcium flux; stronger effect = higher value.
Assay [15] concerns TRPC4 (mouse), co-expressed with 5HT1a in HEK293. The assay is described as follows: enhancement of serotonin-evoked TRPC4 response – cell-based, second counter screen, HEK293 TRPC4/5HT1a, Fluo-4, counter-screen for TRPC4 potentiator project, confirmation (AID 434979;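 active means signal rise over 3 SD above mean of control wells given weak agonist, in both repeats and first screen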). Particulars: Fluo-4 calcium flux, at 10 µM, serotonin added at its EC20 dose; stronger effect = higher value.
Assay [16] is described as follows: nonspecific calcium rise without TRPC4 – cell-based, HEK293 mu-opioid receptor line, counter-screen for TRPC4 activator project, confirmation (AID 449723;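 active means hit in primary screen, with calcium signal over 5 SD above buffer well mean in both duplicates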;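 further: counter screen cells carry the mu-opioid receptor alone and lack TRPC4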). Particulars: HEK293 mu-opioid cells, Fluo-4 calcium fluorescence, at 10 µM; stronger effect = higher value.
Assay [17] is described as follows: nonspecific potentiation of DAMGO calcium response – cell-based, HEK293 mu-opioid receptor line, counter-screen for TRPC4 allosteric potentiator project, confirmation (AID 449724;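 active means calcium signal rise more than 3 SD above the low-dose agonist control mean, in both duplicate plates and the primary screen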;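 further: HEK293 cells carrying mu-opioid receptor only with no TRPC4 channel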). Particulars: HEK293 mu-opioid receptor cells, Fluo-4 calcium flux, at 10 µM, compound added before EC20 DAMGO stimulus; stronger effect = higher value.

For part of these data: Potency and affinity values are given separately. Calls of active or inactive are those of the source.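 How the source made its calls, unless noted: active means primary screen active and over 50% activation in each of two duplicate runs; inactive means the rest.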

In PubChem BioAssay one finds outcome and potentiation data, which are given here for 15 compounds.

Regarding `CCN1CCCC(OC(=O)c2cc(-c3ccccc3Cl)nc3ccccc23)C1` (stereo not given), the result in [1], in assay [2], in assay [3], in [4], in [5] and in [6] was inactive. Further, the result in assay [7], in assay [8], in assay [9], in assay [10], in [11] and in assay [12] was inactive. The outcome in [13], in assay [14], in assay [16] and in [17] was inactive. The potentiation in assay [15] is 9.46% (active).

Take `COc1ccc(CCN(C)C(=O)c2cc(S(=O)(=O)N3CCCCC3)ccc2Cl)cc1OC`: the result in assay [1], in assay [2], in assay [3], in assay [4], in assay [5] and in assay [6] was inactive. Further, the outcome in assay [7], in assay [8], in assay [9], in assay [10], in assay [11] and in assay [12] was inactive. Besides, the result in assay [13], in [14], in assay [15], in assay [16] and in assay [17] was inactive.

`CC(C)c1nc2ccc(Br)cn2c1NC1CCCC1`: the result in assay [1], in [2], in assay [3], in assay [4], in assay [5] and in assay [6] was inactive. Moreover, the result in [7], in assay [8], in [9], in assay [10], in assay [11] and in assay [12] was inactive. Further, the result in assay [13], in assay [14], in assay [15], in assay [16] and in [17] was inactive.

`NNc1ccc(Cc2ccc(Cl)cc2Cl)nn1`: the outcome in [1], in assay [2], in assay [3], in [4], in assay [5] and in [6] was inactive. Besides, the outcome in assay [7], in assay [8], in assay [9], in assay [10], in assay [11] and in assay [12] was inactive. For the same compound, the result in assay [13], in [14], in assay [16] and in assay [17] was inactive. Besides, the potentiation in [15] is 15.2% (active).

As for `O=C(Nc1ccc(F)cc1)Nc1cc(S(=O)(=O)N2CCOCC2)ccc1N1CCCC1`, the outcome in assay [1], in assay [2], in [3], in assay [5], in assay [6] and in assay [7] was inactive. Further, the outcome in assay [8], in [9], in [10], in [11], in [12] and in [13] was inactive. Further, the outcome in assay [14], in assay [16] and in assay [17] was inactive. Besides, the potentiation in assay [4] is 53% (active); in assay [15], 33% (active).

As for `O=C(O)c1ccc(N2CCN(C(c3ccccc3)c3ccccc3)CC2)c([N+](=O)[O-])c1`, the result in [1], in [2], in assay [3], in assay [4], in assay [5] and in [6] was inactive. The result in assay [7], in assay [8], in [9], in [10], in assay [11] and in assay [12] was inactive. Further, the result in assay [13], in assay [14], in assay [15], in [16] and in assay [17] was inactive.

For `CCCCn1c(N)c(N(CCOC)C(=O)c2ccc(-c3ccc(C(C)=O)cc3)o2)c(=O)[nH]c1=O`, the result in assay [1], in assay [2], in assay [3], in assay [4], in [5] and in assay [6] was inactive. The outcome in [7], in [8], in assay [9], in [10], in assay [11] and in assay [12] was inactive. Further, the result in assay [13], in assay [14], in assay [15], in assay [16] and in assay [17] was inactive.

In the case of `CC(Sc1nc2sc3c(c2c(=O)n1-c1ccccc1)CCCC3)C(=O)O` (stereo not given), the outcome in assay [1], in [2], in [3], in assay [5], in assay [6] and in assay [7] was inactive. Further, the outcome in assay [8], in assay [9], in assay [10], in assay [11], in assay [12] and in [13] was inactive. The result in assay [14], in assay [16] and in [17] was inactive. Besides, the potentiation in [4] is 12% (active); in assay [15], 22.2% (active).

In the case of `Cc1ccc(C)c2[nH]c(=O)c(C(c3nnnn3C3CCCC3)N3CCOCC3)cc12` (stereo not given), the result in assay [1], in assay [2], in assay [3], in [4], in assay [5] and in assay [6] was inactive. Moreover, the outcome in assay [7], in assay [8], in assay [9], in [10], in assay [11] and in assay [12] was inactive. For the same compound, the outcome in assay [13], in assay [14], in assay [15], in assay [16] and in assay [17] was inactive.

In the case of `COc1cc(NC(=O)C(C)Oc2ccccc2)cc(OC)c1` (stereo not given), the result in [1], in assay [2], in assay [3], in assay [4], in [5] and in assay [6] was inactive. The result in assay [7], in assay [8], in assay [9], in assay [10], in assay [11] and in assay [12] was inactive. In addition, the result in assay [13], in assay [14], in [15], in [16] and in [17] was inactive.

Take `Cc1cc(C)c(C)c(OCCCOc2cccc3cccnc23)c1`: the outcome in assay [1], in [2], in assay [3], in assay [4], in assay [5] and in [6] was inactive. For the same compound, the result in [7], in assay [8], in assay [9], in [10], in assay [11] and in [12] was inactive. Further, the outcome in [13], in assay [14], in assay [16] and in [17] was inactive. Moreover, the potentiation in [15] was 19% (active).

Turning to `Cc1ccc(-c2nn(-c3ccccc3)cc2C(=O)Nc2ccc(C(=O)O)cc2)cc1`, the outcome in [1], in [2], in assay [3], in assay [4], in assay [5] and in assay [6] was inactive. In addition, the result in assay [7], in assay [8], in [9], in assay [10], in assay [11] and in assay [12] was inactive. The result in assay [13], in [14], in assay [15], in assay [16] and in [17] was inactive.

On to `O=C(c1ccccc1)C1CCc2occc2C1=O` (stereo not given), for which the result in assay [1], in assay [2], in assay [3], in assay [4], in [5] and in assay [6] was inactive. Besides, the result in assay [7], in assay [8], in assay [9], in assay [10], in [11] and in assay [12] was inactive. The result in [13], in assay [14], in assay [15], in assay [16] and in assay [17] was inactive.

For `CNC(=S)NNC(=O)c1cccn(Cc2cccc(C(F)(F)F)c2)c1=O`, the result in [1], in assay [2], in assay [3], in [5], in [6] and in [7] was inactive. In addition, the outcome in [8], in assay [9], in assay [10], in assay [11], in [12] and in assay [13] was inactive. Moreover, the outcome in assay [14], in [15], in [16] and in assay [17] was inactive. For the same compound, the potentiation in [4] is 14% (active).

With `CC(C)CN(C(=O)C1CC1)c1c(N)n(Cc2ccccc2)c(=O)[nH]c1=O`, the result in assay [1], in assay [2], in assay [3], in assay [4], in assay [5] and in assay [6] was inactive. In addition, the outcome in assay [7], in [8], in assay [9], in assay [10], in assay [11] and in assay [12] was inactive. For the same compound, the outcome in [13], in [14], in [15], in assay [16] and in [17] was inactive.
